# POLB inh: qHTS Assay for Inhibitors of DNA Polymerase Beta; Pol beta primer extension/strand displacement, fluorescence kinetic; Potency, µM (doses to about 114 µM), for inactives: at the top dose activity change, negative = inhibition, actives largely listed as inhibitors; hit rate 1.3% among 340,000; AID 485314, 2010; also: potency is read from the fitted curve at half-maximal effect; % is scaled to controls: 0 for no effect and ±100 for the full control effect
#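 Pol beta (10 nM) and compounds were preincubated 15 min at room temperature, then 50 nM substrate (final) started primer extension/strand displacement. Reads were taken at 0 and 10 min; concentration-response data were fitted to a four-parameter Hill equation.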
# PI5P4K alpha inh: qHTS for Inhibitors of phosphatidylinositol 5-phosphate 4-kinase (PI5P4K). Phosphatidylinositol 5-phosphate 4-kinase type-2 alpha (Homo sapiens), P48426. max response, %. PI5P4Kalpha enzyme, ADP-Glo luminescence, 60 min; stronger effect = lower value. AID 652105, 2013. hit rate 1.2% among 330,000; active = max response of -50% or lower; inconclusive = between -30% and -50%; inactive = -30% or higher; also: value at the top dose of about 77 µM; % is scaled to controls: 0 for no effect and ±100 for the full control effect
# Target sequence (P48426 whole entry, looked up): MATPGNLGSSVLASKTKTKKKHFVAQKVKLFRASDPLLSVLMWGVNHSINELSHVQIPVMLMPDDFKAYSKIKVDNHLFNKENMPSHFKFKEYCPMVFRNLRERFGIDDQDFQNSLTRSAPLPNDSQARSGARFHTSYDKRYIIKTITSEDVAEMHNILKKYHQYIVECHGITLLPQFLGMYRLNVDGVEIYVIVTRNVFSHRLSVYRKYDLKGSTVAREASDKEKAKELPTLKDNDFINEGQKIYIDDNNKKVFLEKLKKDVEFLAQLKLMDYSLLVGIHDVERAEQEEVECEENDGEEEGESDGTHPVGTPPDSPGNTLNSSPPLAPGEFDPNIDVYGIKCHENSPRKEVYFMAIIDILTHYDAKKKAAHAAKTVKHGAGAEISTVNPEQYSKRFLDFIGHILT
#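 Luminescence from ADP-Glo served as readout of PI5P4Kalpha activity in a qHTS format. Reaction: enzyme, substrate, compound, ATP at 5 microM final, 60 min at RT.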
# WRN helicase inh: qHTS for Inhibitors of WRN Helicase; Bifunctional 3'-5' exonuclease/ATP-dependent helicase WRN (Homo sapiens), Q14191; WRN helicase unwinding, fluorescent forked duplex, kinetic; Potency, µM (series often up to 114 µM), without a hit: at the highest dose activity change, negative = inhibition, hits mostly inhibitors; hit rate 0.46% among 360,000; AID 651768, 2012; also: potency is read from the fitted curve at half-maximal effect; % is scaled to controls: 0 for no effect and ±100 for the full control effect; nearly all actives have a fitted effect of over 55% in size
#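 Fluorescence dequenching readout, ex 525 nm/em 598 nm, kinetic mode: forked duplex DNA (100 nM final) with adjacent fluorophore and quencher unwound by WRN (20 nM final) with 2 mM ATP. Compound preincubation 15 min, room temperature.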
# Pol kappa inh: qHTS for Inhibitors of Polymerase Kappa. DNA polymerase kappa (Homo sapiens), Q9UBT6. purified Pol kappa, fluorescent DNA synthesis assay, 10 min. Potency, µM (series often up to 107 µM), for inactives: at the top dose activity, negative = inhibition, most hits filed as inhibitors. hit rate 0.53% among 400,000. AID 588579, 2011; also: potency is read from the fitted curve at half-maximal effect; % is scaled to controls: 0 for no effect and ±100 for the full control effect
#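 Pol kappa 10 nM + cpd, 15 min RT; start w/ substrate 50 nM final; fluorescence kinetic read, 0 and 10 min. Neg ctrl: buffer, no enzyme.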
# POLH inh: qHTS for Inhibitors of Polymerase Eta; recombinant Pol eta, fluorescent DNA replication assay; Potency, µM (highest dose often 114 µM), inactives show top-dose activity change, negative = inhibition, most hits filed as inhibitors; hit rate 1.2% among 390,000; AID 588591, 2011; also: potency is read from the fitted curve at half-maximal effect; % is scaled to controls: 0 for no effect and ±100 for the full control effect
#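 Pol eta at 10 nM preincubated with compounds 15 min at room temperature; reaction started with fluorescent substrate (50 nM final) and read kinetically at 0 and 10 min.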
# POLI inh: qHTS for Inhibitors of Polymerase Iota. AID 588590, 2011. DNA polymerase iota (Homo sapiens), Q9UNA4. Potency, µM (top dose mostly 115 µM), for the others: at the highest dose activity, negative = inhibition, actives largely listed as inhibitors. hit rate 1% among 390,000. Pol iota fluorescent replication assay, 10 min; also: potency is read from the fitted curve at half-maximal effect
#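 Fluorescent replication assay read twice, at 0 min and 10 min after adding 50 nM (final) substrate. Enzyme (10 nM) and compounds were first incubated 15 min at room temperature; enzyme-free buffer wells were negative controls.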
# ADP-Glo interf: qHTS for Inhibitors of PI5P4K: ADP-Glo counter assay. 1,100 tested, under 10 active. ADP-Glo detection counter-screen, luciferase luminescence, no enzyme. Potency, µM (highest dose often 76.9 µM), for the others: at the highest dose activity change, negative = inhibition, most hits filed as inhibitors. AID 743285, 2014. shares compounds with PI5P4K alpha inh
# * = called active by the depositor; i = inactive; u = inconclusive; x = no result given; ! = not active in a repeat; [ ] = dose if it differs, or a comment. A selection: hits, their analogues and other compounds. The true share with any hit is near 2.8%. Unless noted, calls follow the shape of the dose curve; as a rule, active = well fitted curve in the direction sought with a large enough effect; inconclusive = small, poorly fitted or top-dose-only effect, or another doubt; inactive = no such curve, though single readings can be large; an effect the other way counts as inactive or inconclusive.
SMILES,POLB inh,PI5P4K alpha inh,WRN helicase inh,Pol kappa inh,POLH inh,POLI inh,ADP-Glo interf
O=C(Nc1ccccc1Cl)c1cc(C2CCCN(C(=O)c3ccccc3)C2)on1 (stereo unspecified),x,10,-8%,x,x,x,x
COc1ccc(CC(=O)NCC(=O)NC(Cc2ccccc2)C(=O)O)cc1 (stereo unspecified),-18%,-65*,-2%,u,-19%,i,-1%
Cc1ccc(NC(=S)NC(NC(=O)c2ccccc2C)C(Cl)(Cl)Cl)c(C)c1 (stereo unspecified),0%,-1,-4%,-11%,-7%,-13%,x
CC(=NNC(=S)N1CC2CCC(CC2)C1)c1ccncn1,x,-6,5%,2%,-1%,33%,x
COc1ccc(CC(=O)Nc2cccc(-c3ccc4nnc(C)n4n3)c2)cc1,51%,1,0%,-13%,-2%,15%,x
COc1cc(OC)c(N(C)C(=O)c2sc3nc4n(c(=O)c3c2C)CCCCC4)cc1Cl,21%,x,x,-9%,-12%,11%,x
FC(F)(F)c1ccc(Nc2nnnc3ccccc23)cc1,6%,-4,-18%,-4%,-5%,10%,x
Fc1ccc(Nc2c3c(nc4nncn24)CCC3)cc1,4%,x,x,-14%,x,18%,x
CC1CCN(c2ccc(/C=N/n3nnnc3N)cc2[N+](=O)[O-])CC1,0%,x,6%,-3%,-1%,5%,x
O=c1oc2c(O)cccc2cc1-c1nc2ccccc2[nH]1,5%,u,-16%,-16%,u,u,-9%
COCCNc1nc(NCCOc2ccccc2)c2sc(-c3ccccc3)cc2n1,x,x,-8%,x,x,x,-1%
O=C(COC(=O)c1cc2ccccc2oc1=O)Nc1ccc(F)cc1F,-10%,2,7%,-6%,25%,u,x
O=c1oc2ccccc2cc1-c1csc(Nc2nc3c(F)cccc3s2)n1,20%,-55*,-24%,-2%,u,3%,-5%
CCN1CCN(Cc2ccc(NC(=O)c3cc(NC(=O)c4cc5cccc(OC)c5o4)cc(OC)c3)cc2C(F)(F)F)CC1,1%,-61*!,3%,12%,-11%,31%,7%
N#Cc1ccsc1NC(=O)CCS(=O)(=O)c1ccccc1,-19%,-3,3%,-10%,8%,-22%,x
Cc1cccc(S(=O)(=O)NC(=O)C2(C)CCN2C(=O)Cc2cc(F)ccc2F)c1 (stereo unspecified),x,-73*,9%,x,x,x,-8%
NS(=O)(=O)c1ccc(CCNC(=O)COc2ccc3c4c(c(=O)oc3c2)CCC4)cc1,-11%,3,0%,-8%,-1%,-7%,x
COc1ccc(-c2cc(=O)oc3cc(OC(=O)C4CCCCC4)c(Cl)cc23)cc1,11%,-55*,-6%,11%,-11%,11%,-5%
COC(=O)CCC(=O)OC1(C)C(=O)C2=CN(CC3CC3)C(c3ccc(OC)cc3)=CC2=C(Br)C1=O (stereo unspecified),-3%,-53*,-8%[57.1 µM],1%,79µM*,u,-6%
O=S1(=O)CCO[C@H]2CCCC[C@@H]2N1Cc1cccc(F)c1,x,x,x,-6%,x,38%,x
CCc1c(C)sc(NC(=O)Cn2nc(C)c([N+](=O)[O-])c2C)c1C(N)=O,19%,-58*,-20%,-4%,-15%,75%,0%
O=C1C2C3C=CC(C4CC34)C2C(=O)N1/N=C/c1ccc(-c2ccc(Cl)cc2[N+](=O)[O-])o1 (stereo unspecified),0%,-1,-12%,-10%,-17%,3%,x
COc1ccc(OCC(=O)NCc2nc(-c3ccccc3)no2)cc1,x,-58*,-8%,-1%,u,42%,3%
O=C(c1cc2nc(C3CC3)cc(C(F)F)n2n1)N1CCOCC1,50µM*,-63*,u,79µM*,13µM*,u,-12%
CCOc1ccc(Cl)cc1S(=O)(=O)n1cnc2ccccc21,-13%,1,1%,-5%,-8%,11%,-7%
SMILES,POLB inh,PI5P4K alpha inh,WRN helicase inh,Pol kappa inh,POLH inh,POLI inh,ADP-Glo interf
COc1ccc(Br)cc1C(=O)Nc1cccc(NC(=O)c2ccco2)c1,4%,8,-14%,-9%,-3%,7%,-8%
COc1cc(/C=C/c2nc3ccccc3c(=O)[nH]2)cc(Br)c1O,u,-1,-15%[11.6 µM],-8%,u,u,x
N#Cc1ccccc1OCc1cn(CC(=O)c2ccc(O)cc2)nn1,x,-58*,-2%,1%,-18%,u,-11%
Cc1nnc(NC(=O)CSc2nnc(-c3ccco3)n2C(C)C)s1,-7%,1,-2%,-5%,-7%,84%,x
COc1cc(OC)cc(C(=O)Nc2nc3ccc(S(C)(=O)=O)cc3s2)c1,15%,-74*,u,-4%,-13%,6%,-16%
COCCN(CC(=O)NCC1CCCO1)C(=O)CCC(=O)Nc1ccccn1 (stereo unspecified),30%,-51*,-27%,-15%,-10%,-14%,1%
O=C(O)c1cccc(NC2=C(N3CCOCC3)C(=O)c3ccccc3C2=O)c1,u,-10,-6%,-7%,-22%,u,x
CC(C)C(=O)Nc1ccccc1N1CCN(S(C)(=O)=O)CC1,u,0,14%,3%,2%,-8%,-5%
Cc1ccc(NS(=O)(=O)c2cc(-c3cnc(C4CC4)o3)ccc2C)cc1Cl,-14%,x,x,-12%[60.1 µM],x,-14%,x
COc1ccc(OCc2nn3c(-c4ccco4)nnc3s2)cc1,u,-22,-10%,-6%,u,-7%,x
CS(=O)(=O)Oc1ccc(/C=C2\C(=N)N3N=C(CC(=O)N4CCOCC4)SC3=NC2=O)cc1Cl,4%,2,-7%,2%,-17%,21%,x
O=C(Nc1ccc(-c2nc3ncccc3o2)cc1)c1ccco1,35µM*,-53*,-21%[57.1 µM],u,u,u,5%
C=CCn1c(SC(C)CC)nc(O)cc1=O (stereo unspecified),15%,-1,-7%,-22%,-12%,3%,x
O=C(N/N=C/c1ccncc1)c1cc2c(ccc3ccccc32)o1,1%,-2,-7%,-2%,u,9%,x
COc1ccccc1CNc1nc(NCc2ccccc2)nc2ccsc12,x,x,-12%,x,x,x,-8%
OC[C@@H]1O[C@](CO)(O[C@H]2O[C@H](CO)[C@@H](O)[C@H](O)[C@H]2O)[C@H](O)[C@H]1O,x,x,x,1%[19.4 µM],x,x,x
COc1ccccc1NC(=O)Nc1nc(-c2cccnc2)nc2ccccc12,-8%[57.1 µM],x,x,4%[60.1 µM],u,u,x
CCOc1ccccc1NC(=O)c1c(NC(=O)CCC(=O)O)sc2c1CCCCC2,15%,-10,-8%[11.6 µM],-31%,u,u,0%

# Bioassay records from PubChem BioAssay.
